Records with an inconclusive call do not appear. A number with no mark means an inactive call. Active and inactive are the calls of the source. Unless noted, the call rests on the fitted dose curve; in most records, active means well fitted curve in the direction sought with a large enough effect in the repeat runs; inconclusive means weak or mixed curves; inactive means no such curve, though single readings can be large; an effect the other way counts as inactive or inconclusive.

The nature of experiment [1]: qHTS assay to identify aromatase inhibitors - cell viability counter screen (AID 743084).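 Further: cells stimulated with testosterone during compound exposure; nearly all actives have a fitted effect of over 55% in size.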 Further: potency means the concentration at half of the fitted maximal effect.
Experiment [2] can be described thus: qHTS assay to identify small molecule that activate the aryl hydrocarbon receptor (AhR) signaling pathway - cell viability counter screen (AID 743086).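 Further: HepG2 liver cells carrying the AhR DRE luciferase reporter; series mostly up to about 70 µM; nearly all actives have a fitted effect of over 45% in size.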 In short, it runs like this:
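HepG2-AhR-luc (HG2L7.5c1) cells, 4000/well, were preincubated 5 h at 37C, exposed to compound in qHTS format for 24 hr at 37C, then given CellTiter-Fluor for 30 min; viability was read as fluorescence in the reporter wells.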

The target of experiment [3] is Peroxisome proliferator-activated receptor gamma (Homo sapiens) (UniProt P37231). The experiment in a line: qHTS assay to identify small molecule agonists of the peroxisome proliferator-activated receptor gamma (PPARg) signaling pathway (AID 743094; active means well fitted activation curve with a large enough effect in the signal ratio in the repeat runs, not every such curve was filed as active; the % refers to the signal ratio). A digest of the protocol:
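Reporter activation was scored by fluorescence of cleaved LiveBLAzer B/G substrate (1 h, room temperature) in PPARg-bla HEK293H cells previously treated 17 h at 37C with DMSO-dissolved compounds.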

The target is the same in experiment [4]. The experiment in a line: qHTS assay to identify small molecule antagonists of the peroxisome proliferator-activated receptor gamma (PPARg) signaling pathway (AID 743191; calls by dose curve; further: series mostly up to about 63 µM; nearly all actives have a fitted effect of over 30% in size). In short, it runs like this:
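GeneBLAzer PPARg UAS-bla HEK293H cells carrying a UAS-driven beta-lactamase reporter were plated at 3000 cells/well, preincubated 5 h at 37C, then given compound for 17 h at 37C; LiveBLAzer B/G FRET substrate was read after 1 h at room temperature.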

Experiment [5] can be described thus: qHTS assay to identify small molecule antagonists of the peroxisome proliferator-activated receptor gamma (PPARg) signaling pathway - cell viability counter screen (AID 743194). Further: nearly all actives have a fitted effect of over 55% in size. In short, it runs like this:
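PPARg-UAS-bla HEK293H cells were plated, rested 5 h at 37 C, then treated with compounds plus rosiglitazone (50 nM final) for 17 h at 37 C; viability was then read by CellTiter-Glo luminescence after 30 min at room temperature.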

Experiment [6] can be described thus: qHTS assay for small molecule agonists of the antioxidant response element (ARE) signaling pathway (AID 743202; active means well fitted activation curve with a large enough effect in the signal ratio in the repeat runs, not every such curve was filed as active; the % refers to the signal ratio). In short, it runs like this:
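Following a 16 h, 37 C exposure of reporter HepG2 cells (ARE-driven beta-lactamase, 2,000 cells/well) to compounds, FRET substrate was applied for 2 h at room temperature and fluorescence intensity recorded.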

Experiment [7] in a line: qHTS assay for small molecule activators of the heat shock response signaling pathway - cell viability counter screen (AID 743209). Further: nearly all actives have a fitted effect of over 50% in size. A digest of the protocol:
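Viability of HSE-bla HeLa cells is measured with CellTiter-Glo in the wells already used for the reporter read. Compound exposure lasts 5 h at 37 C, and luminescence is read after 30 min at room temperature.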

Experiment [8] can be described thus: qHTS assay to identify small molecule agonists of the peroxisome proliferator-activated receptor delta (PPARd) signaling pathway - cell viability counter screen (AID 743211). Further: nearly all actives have a fitted effect of over 55% in size. A digest of the protocol:
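Viability of GeneBLAzer PPARd UAS-bla HEK293H cells was assessed after 17 h compound incubation at 37C, using CellTiter-Glo reagent added after the reporter read and luminescence recorded 30 min later.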

The target of experiment [9] is Peroxisome proliferator-activated receptor delta (Homo sapiens) (UniProt Q03181). The experiment in a line: qHTS assay to identify small molecule agonists of the peroxisome proliferator-activated receptor delta (PPARd) signaling pathway (AID 743212; calls by dose curve). In short, it runs like this: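 Beta-lactamase reporter read by fluorescence (LiveBLAzer B/G FRET, 2 h, room temperature). Test agents, in DMSO, incubated at 37 C with PPARd-bla HEK293H cells.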

For experiment [10] the target is unchanged. Kind of experiment: qHTS assay to identify small molecule antagonists of the peroxisome proliferator-activated receptor delta (PPARd) signaling pathway (AID 743215; active means well fitted inhibition curve with a large enough effect in the signal ratio in the repeat runs, not every such curve was filed as active; the % refers to the signal ratio;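 further: cells stimulated with agonist L165041 at 300 nM final during compound exposure; series mostly up to about 62 µM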). A digest of the protocol:
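Plated HEK293H PPARd-bla cells rested 5 h at 37 C and 5% CO2. Compound, then agonist L165041 at 300 nM final, was added; 17 h at 37 C followed. Substrate loading, 2 h room temperature, fluorescence measured.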

A short description of experiment [11]: qHTS assay to identify small molecule agonists of the farnesoid-X-receptor (FXR) signaling pathway - cell viability counter screen (AID 743218). Further: nearly all actives have a fitted effect of over 45% in size. In short, it runs like this: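 Viability of FXR-bla HEK 293T cells is measured by ATP-based CellTiter-Glo luminescence following 16 h compound treatment at 37 C and a prior 2 h room-temperature beta-lactamase substrate step.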

Experiment [12] can be described thus: qHTS assay to identify small molecule antagonists of the farnesoid-X-receptor (FXR) signaling pathway - cell viability counter screen (AID 743221; active means well fitted cell-killing curve with a large enough effect in the repeat runs, not every such curve was filed as active; further: nearly all actives have a fitted effect of over 50% in size). A digest of the protocol: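 Quantitative HTS of the Tox21 10K library run in parallel with the beta-lactamase reporter read. HEK 293T cells carrying a UAS-driven bla reporter got compound and 50 uM CDCA (final) for 16 h; ATP-based luminescence followed.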

The target of experiment [13] is Aryl hydrocarbon receptor (Homo sapiens) (UniProt P35869). The experiment in a line: qHTS assay to identify small molecule that activate the aryl hydrocarbon receptor (AhR) signaling pathway (AID 743085). Further: nearly all actives have a fitted effect of over 15% in size. Further: potency means the concentration at half of the fitted maximal effect.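 On activation: HG2L7.5c1 human HepG2 liver cells with stably integrated DRE-driven firefly reporter; series mostly up to about 70 µM.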 In short, it runs like this: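 Steps: seed HepG2-AhR-luc cells; allow 5 h at 37C; pin-transfer test compound or vehicle; incubate 24 h at 37C; add viability dye (30 min, 37C) and read fluorescence; add luciferase substrate (30 min, RT) and read luminescence.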

A short description of experiment [14]: qHTS assay for small molecule activators of the heat shock response signaling pathway (AID 743210; active means well fitted activation curve with a large enough effect in the signal ratio in the repeat runs, with a control signal flat, not every such curve was filed as active; the % refers to the signal ratio; further: series mostly up to about 63 µM). A digest of the protocol:
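Heat shock element–beta-lactamase HeLa reporter cells; qHTS with compounds for 5 h at 37 C; detection by FRET substrate fluorescence after 2.5 h at RT.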

Experiment [15] is described as follows: qHTS assay to identify small molecule antagonists of the peroxisome proliferator-activated receptor delta (PPARd) signaling pathway - cell viability counter screen (AID 743213). Further: nearly all actives have a fitted effect of over 50% in size. A digest of the protocol: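 HEK293H cells with the PPARd UAS-bla reporter, co-treated 17 h at 37 C with compounds and L165041 (300 nM final), were lysed with CellTiter-Glo. Luminescence indicated viable cell content.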

Experiment [16] concerns the target Bile acid receptor (Homo sapiens) (UniProt Q96RI1). The experiment in a line: qHTS assay to identify small molecule antagonists of the farnesoid-X-receptor (FXR) signaling pathway (AID 743217; active means well fitted inhibition curve with a large enough effect in the signal ratio in the repeat runs, not every such curve was filed as active; the % refers to the signal ratio). A digest of the protocol: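 Screen of the Tox21 10K library in quantitative HTS format using FXR-UAS-bla HEK 293T reporter cells. Agonist chenodeoxycholic acid, 50 uM final, added with compounds; 16 h incubation at 37 °C; beta-lactamase FRET fluorescence measured.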

For experiment [17] the target is unchanged. Kind of experiment: qHTS assay to identify small molecule agonists of the farnesoid-X-receptor (FXR) signaling pathway (AID 743220; active means well fitted activation curve with a large enough effect in the signal ratio in the repeat runs, not every such curve was filed as active; the % refers to the signal ratio). A digest of the protocol: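 FXR-UAS-bla HEK 293T cells carrying a UAS-driven beta-lactamase reporter were plated for 5 h at 37C/5% CO2, then exposed to DMSO-dissolved Tox21 10K compounds for 16 h at 37C. A LiveBLAzer B/G FRET substrate was loaded for 2 h at room temperature before fluorescence reading.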

In experiment [18] the target is Vitamin D3 receptor (Homo sapiens) (UniProt P11473). The experiment in a line: qHTS assay to identify small molecule agonists of the vitamin D receptor (VDR) signaling pathway (AID 743222; calls by dose curve). In short, it runs like this: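 Fluorescence from cleaved LiveBLAzer B/G FRET substrate served as readout. VDR-bla cells had been treated 16 h at 37C with test compounds in DMSO, following a 4 h settling period, and substrate was loaded for 2 h at RT.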

The target is the same in experiment [19]. The experiment in a line: qHTS assay to identify small molecule antagonists of the vitamin D receptor (VDR) signaling pathway (AID 743223; active means well fitted inhibition curve with a large enough effect in the signal ratio in the repeat runs, not every such curve was filed as active; the % refers to the signal ratio). In short, it runs like this:
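Fluorescence from LiveBLAzer B/G FRET substrate, read after 2 h at room temperature, reflects beta-lactamase reporter activity in VDR-bla cells treated 16 h at 37C with compounds and agonist 1alpha,25-dihydroxyvitamin D3 (3 nM final).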

Experiment [20] is described as follows: qHTS assay for small molecule agonists of the antioxidant response element (ARE) signaling pathway - cell viability counter screen (AID 743203; calls by dose curve; further: nearly all actives have a fitted effect of over 55% in size). A digest of the protocol: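 Viability counter screen: stably transfected ARE-bla HepG2 line, 16 hrs compound exposure at 37C/5% CO2, ATP-based CellTiter-Glo luminescence measured in the reporter wells.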

Sequence of Bile acid receptor (Homo sapiens) (Q96RI1 whole entry, looked up): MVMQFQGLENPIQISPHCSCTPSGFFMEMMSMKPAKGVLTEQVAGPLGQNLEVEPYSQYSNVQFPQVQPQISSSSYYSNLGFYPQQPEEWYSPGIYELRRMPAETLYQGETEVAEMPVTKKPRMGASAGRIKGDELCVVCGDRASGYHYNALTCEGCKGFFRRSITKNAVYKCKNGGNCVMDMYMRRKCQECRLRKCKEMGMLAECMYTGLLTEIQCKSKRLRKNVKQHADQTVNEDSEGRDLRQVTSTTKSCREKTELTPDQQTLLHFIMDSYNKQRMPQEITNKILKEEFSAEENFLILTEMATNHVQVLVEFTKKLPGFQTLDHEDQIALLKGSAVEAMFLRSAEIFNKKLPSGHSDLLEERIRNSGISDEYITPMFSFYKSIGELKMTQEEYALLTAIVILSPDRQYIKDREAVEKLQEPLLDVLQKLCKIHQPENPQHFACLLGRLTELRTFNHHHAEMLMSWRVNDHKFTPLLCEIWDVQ
Sequence of Aryl hydrocarbon receptor (Homo sapiens) (P35869 whole entry, looked up): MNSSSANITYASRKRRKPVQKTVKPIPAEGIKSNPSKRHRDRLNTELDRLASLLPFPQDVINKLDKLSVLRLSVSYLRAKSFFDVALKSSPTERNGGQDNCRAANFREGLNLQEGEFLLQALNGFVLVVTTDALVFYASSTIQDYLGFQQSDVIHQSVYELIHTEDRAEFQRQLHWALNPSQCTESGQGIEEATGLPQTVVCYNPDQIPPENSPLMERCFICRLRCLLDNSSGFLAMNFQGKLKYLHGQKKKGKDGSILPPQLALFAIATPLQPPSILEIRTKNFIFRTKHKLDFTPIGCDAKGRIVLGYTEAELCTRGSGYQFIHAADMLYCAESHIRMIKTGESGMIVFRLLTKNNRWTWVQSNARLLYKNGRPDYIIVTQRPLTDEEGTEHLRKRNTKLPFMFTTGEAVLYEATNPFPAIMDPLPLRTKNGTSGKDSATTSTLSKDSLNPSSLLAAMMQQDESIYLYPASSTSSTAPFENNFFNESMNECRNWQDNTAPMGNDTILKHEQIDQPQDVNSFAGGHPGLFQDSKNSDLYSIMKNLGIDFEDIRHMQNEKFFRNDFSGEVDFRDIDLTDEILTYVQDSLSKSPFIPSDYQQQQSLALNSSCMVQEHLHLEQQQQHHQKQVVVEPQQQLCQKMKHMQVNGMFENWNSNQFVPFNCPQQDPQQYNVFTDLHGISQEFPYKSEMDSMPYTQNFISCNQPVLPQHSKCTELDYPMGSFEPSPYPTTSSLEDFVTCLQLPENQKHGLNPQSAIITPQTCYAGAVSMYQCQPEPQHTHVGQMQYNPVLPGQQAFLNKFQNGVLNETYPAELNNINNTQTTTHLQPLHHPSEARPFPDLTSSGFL
Sequence of Vitamin D3 receptor (Homo sapiens) (P11473 whole entry, looked up): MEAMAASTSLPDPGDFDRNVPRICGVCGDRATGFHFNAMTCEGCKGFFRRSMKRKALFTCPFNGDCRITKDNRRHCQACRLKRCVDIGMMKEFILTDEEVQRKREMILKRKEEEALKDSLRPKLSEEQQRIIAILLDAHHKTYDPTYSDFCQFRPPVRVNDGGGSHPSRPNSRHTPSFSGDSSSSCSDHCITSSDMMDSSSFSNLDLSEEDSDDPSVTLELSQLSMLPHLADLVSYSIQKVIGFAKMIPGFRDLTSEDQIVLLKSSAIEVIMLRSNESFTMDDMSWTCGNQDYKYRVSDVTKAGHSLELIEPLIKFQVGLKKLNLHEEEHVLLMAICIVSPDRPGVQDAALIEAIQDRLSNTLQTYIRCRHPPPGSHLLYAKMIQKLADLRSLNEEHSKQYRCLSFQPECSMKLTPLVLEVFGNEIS
Sequence of Peroxisome proliferator-activated receptor gamma (Homo sapiens) (P37231 whole entry, looked up): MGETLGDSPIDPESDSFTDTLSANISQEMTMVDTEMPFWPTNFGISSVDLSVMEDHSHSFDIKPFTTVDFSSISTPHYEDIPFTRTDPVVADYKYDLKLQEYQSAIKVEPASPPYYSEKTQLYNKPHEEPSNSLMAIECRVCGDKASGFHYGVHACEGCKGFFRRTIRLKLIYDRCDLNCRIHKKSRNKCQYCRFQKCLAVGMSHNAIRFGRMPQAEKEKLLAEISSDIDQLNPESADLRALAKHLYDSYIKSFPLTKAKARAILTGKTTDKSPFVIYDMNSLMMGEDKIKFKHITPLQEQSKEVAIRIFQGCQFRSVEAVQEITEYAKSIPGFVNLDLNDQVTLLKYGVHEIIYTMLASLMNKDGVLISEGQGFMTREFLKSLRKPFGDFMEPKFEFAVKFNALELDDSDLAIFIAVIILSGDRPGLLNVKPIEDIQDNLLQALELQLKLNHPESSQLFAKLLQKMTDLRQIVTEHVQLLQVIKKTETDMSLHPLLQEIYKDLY
Sequence of Peroxisome proliferator-activated receptor delta (Homo sapiens) (Q03181 whole entry, looked up): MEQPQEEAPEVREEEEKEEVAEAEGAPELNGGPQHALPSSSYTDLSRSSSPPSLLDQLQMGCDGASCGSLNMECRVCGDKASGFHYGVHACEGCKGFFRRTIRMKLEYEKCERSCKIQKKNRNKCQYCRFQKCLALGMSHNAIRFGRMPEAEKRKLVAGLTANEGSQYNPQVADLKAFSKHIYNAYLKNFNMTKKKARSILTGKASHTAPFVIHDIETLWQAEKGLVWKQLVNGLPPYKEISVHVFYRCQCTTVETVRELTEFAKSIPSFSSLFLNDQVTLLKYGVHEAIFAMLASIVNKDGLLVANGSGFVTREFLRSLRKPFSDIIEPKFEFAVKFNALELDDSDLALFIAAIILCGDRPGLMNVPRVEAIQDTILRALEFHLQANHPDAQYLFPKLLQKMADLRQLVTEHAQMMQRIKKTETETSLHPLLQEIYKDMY

Take `O=C(COCCOCCOCC(=O)Nc1c(I)cc(I)c(C(=O)O)c1I)Nc1c(I)cc(I)c(C(=O)O)c1I`: the Potency result in [1], in experiment [2], in experiment [4], in [6] and in [11] was “inactive” each time. Also, the outcome in experiment [3], in [5], in [7], in experiment [8], in experiment [9] and in experiment [10] was inactive. For the same compound, in [12], the compound was called inactive.

`CCOC(=O)C(C)(C)C`: the Potency result in experiment [1], in experiment [13], in [2], in experiment [6] and in experiment [11] was “inactive” each time. Also, the compound was classed as inactive in experiment [5], in experiment [7], in experiment [14], in experiment [8], in experiment [9] and in [15]. For the same compound, the compound was called inactive in experiment [16], in [17], in [12], in [18] and in experiment [19].

For the compound `Cc1ccc(S(=O)(=O)NC(=O)NC2CCCCCCC2)cc1`, the Potency result in experiment [1], in [13], in experiment [2], in [6] and in experiment [11] was “inactive” throughout. Further, the result in [5], in experiment [20], in experiment [7], in experiment [14], in experiment [8] and in experiment [15] was inactive. For the same compound, the result in experiment [12], in experiment [18] and in experiment [19] was inactive.

For `CCNC(=O)/C=C/c1cccc(Br)c1`, the Potency result in [1], in experiment [2], in [4], in experiment [6] and in experiment [11] was “inactive” throughout. The compound was classed as inactive in experiment [3], in [5], in experiment [20], in [7], in experiment [14] and in experiment [8]. In addition, the result in experiment [9], in [15], in [10], in [12], in experiment [18] and in experiment [19] was inactive.

Regarding `CC(C)COC(=O)COc1ccc(Cl)cc1Cl`, the Potency entry in experiment [1], in [13], in [6] and in experiment [11] was “inactive” throughout. Also, the result in experiment [7], in [14], in experiment [8], in experiment [9], in [15] and in experiment [10] was inactive. In addition, the compound was classed as inactive in experiment [16], in [17], in [12], in experiment [18] and in [19].

For the compound `CC(=O)OCCCc1ccccc1`, the Potency entry in experiment [1], in [13] and in experiment [2] was “inactive” each time. The compound was classed as inactive in experiment [5], in [20], in [7], in [14], in experiment [8] and in experiment [9]. Further, the call in [15], in experiment [10], in experiment [16], in experiment [17] and in experiment [12] was inactive.

On to `C=CCOc1c(Br)cc(C(C)(C)c2cc(Br)c(OCC=C)c(Br)c2)cc1Br`, for which the Potency result in experiment [1] and in [2] was “inactive” throughout. The result in experiment [3], in experiment [5], in experiment [20], in experiment [7], in [14] and in experiment [8] was inactive. Moreover, the compound was called inactive in experiment [15], in experiment [16], in experiment [17], in experiment [12] and in experiment [18].

In the case of `CC1=NN(c2ccc(S(=O)(=O)O)cc2)C(=O)C1N=Nc1ccccc1` (stereo unspecified), the values for the Potency in experiment [1] and in experiment [13] were 54.5 µM (active) and 24.3 µM (active), respectively. Moreover, the compound was called inactive in experiment [3], in [5], in [20], in experiment [7], in experiment [14] and in experiment [8]. For the same compound, the result in [9], in experiment [15], in [10], in [12] and in [18] was inactive. Also, the Potency result in experiment [4] and in experiment [11] was “inactive” throughout.

The record behind these values is PubChem BioAssay (Tox21).
